In PubChem BioAssay AID1159580 (chemical genetic matrix, 2015):
Out of some 5,500 compounds screened, about 2,000 (36%) were called active. Inconclusive results (about 18%) are left out. Cut-off read from the data, not from the text of the source: active = normalized growth mostly below about 0.91 (no sharp cut-off); inconclusive = no clear call, values can overlap the other calls; inactive = mostly above about 0.92. Some of the results follow.

Assay: chemical genetic growth profiling, strain panel (AID 1159580);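 note: tested at 20 µM; growth read once vehicle control cultures reached saturation at 30 °C; 1 = growth at the plate median or of vehicle wells; lower values mean less growth of the strain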
Details: S. cerevisiae deletion strains, growth OD

Measured: normalized growth

CCN1CCC[C@H]1CNC(=O)c1c(OC)ccc(I)c1O
inactive: locus YAL040C, strain CLN3, stronger effect = lower value 1.01 | locus YCL061C, strain MRC1 (second series), stronger effect = lower value 1 | locus YDR150W, strain NUM1, stronger effect = lower value 0.986 | locus YDR363W, strain ESC2, stronger effect = lower value 1.01 | locus YER002W, strain NOP16, stronger effect = lower value 0.996 | locus YGR229C, strain SMI1, stronger effect = lower value 0.92 | locus YJR075W, strain HOC1, stronger effect = lower value 0.984 | locus YMR307W, strain GAS1, stronger effect = lower value 1 | locus YNL175C, strain NOP13, stronger effect = lower value 1 | locus YNL197C, strain WHI3, stronger effect = lower value 1.02 | locus YNL224C, strain SQS1, stronger effect = lower value 1.01 | locus YNL322C, strain KRE1, stronger effect = lower value 0.996 | locus YOR083W, strain WHI5 (second series), stronger effect = lower value 0.974 | locus YPL055C, strain LGE1, stronger effect = lower value 0.972 | locus YPL241C, strain CIN2, stronger effect = lower value 0.998
